GLS inhibitor – qHTS for Inhibitors of Glutaminase (GLS); GLS enzymatic activity, qHTS titration; Potency, µM (titrated, usually from 45.5 µM), for the others: top-dose activity change, negative = inhibition, most hits filed as inhibitors; 410,000 compounds, 0.21% hits; AID 624170, 2012; Glutaminase kidney isoform, mitochondrial (Homo sapiens), O94925; also: % is scaled to controls: 0 for no effect and ±100 for the full control effect
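Coupled fluorescence readout: glutamate oxidase/HRP/Amplex Red detect glutamate formed by hKGA from L-glutamine (1 mM solution added). Buffer 45 mM KH2PO4 pH 8.2, 0.02% Tween-20; reads at t0 and 30 min RT.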
HP1b chromo inh – HTS for Inhibitors of HP1-beta Chromodomain Interactions with Methylated Histone Tails; Potency, µM (top dose mostly 114 µM), without a hit: top-dose activity change, negative = inhibition, most hits filed as inhibitors; AID 540317, 2011; AlphaScreen HP1-beta / biotin-H3K9me3 peptide binding; 390,000 compounds, 0.56% hits; also: nearly all actives have a fitted effect of over 70% in size
Target sequence (P83916 whole entry, looked up): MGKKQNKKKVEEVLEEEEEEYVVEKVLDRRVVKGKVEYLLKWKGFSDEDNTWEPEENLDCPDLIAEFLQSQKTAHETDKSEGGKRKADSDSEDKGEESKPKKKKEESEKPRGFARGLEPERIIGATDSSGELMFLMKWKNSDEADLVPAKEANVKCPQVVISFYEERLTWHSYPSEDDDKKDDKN
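Compound inhibition of the preformed complex between 50 nM HP1-beta and 50 nM biotinylated H3K9me3 peptide was read by AlphaScreen. Buffer was PBS pH 7.4 with 0.01% Tween-20. Incubations ran 30 min at room temperature, with 10 ug/mL donor/acceptor beads.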
G9a inh – qHTS Assay for Inhibitors of Histone Lysine Methyltransferase G9a; Histone-lysine N-methyltransferase EHMT2 (Homo sapiens), Q96KQ7; G9a H3K9 monomethylation, AlphaScreen, 2 h; Potency, µM (highest dose often 102 µM), without a hit: top-dose activity, negative = inhibition, most hits filed as inhibitors; 350,000 compounds, 8.8% hits; AID 504332, 2011; also: % is scaled to controls: 0 for no effect and ±100 for the full control effect; nearly all actives have a fitted effect of over 75% in size
Target sequence (Q96KQ7 913-1193 limits assumed): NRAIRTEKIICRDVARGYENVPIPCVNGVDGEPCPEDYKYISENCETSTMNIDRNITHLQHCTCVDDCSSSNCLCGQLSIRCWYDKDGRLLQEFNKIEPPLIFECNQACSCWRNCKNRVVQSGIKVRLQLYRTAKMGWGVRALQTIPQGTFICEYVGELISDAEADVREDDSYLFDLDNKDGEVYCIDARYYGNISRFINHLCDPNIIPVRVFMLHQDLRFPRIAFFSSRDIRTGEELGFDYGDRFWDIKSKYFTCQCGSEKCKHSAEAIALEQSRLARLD
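AlphaScreen detection with an anti-monomethyl H3K9 antibody quantified product after a 2 h room-temperature reaction containing 500 nM biotinylated H3K9 peptide, 20 µM SAM and 20 nM enzyme, which had been preincubated 15 min with compound.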
JMJD2A Tudor – qHTS Assay for Inhibitors of JMJD2A-Tudor Domain. Potency, µM (top dose mostly 114 µM), without a hit: at the top dose activity change, negative = inhibition, actives largely listed as inhibitors. AlphaScreen JMJD2A-Tudor / H3K4me3 peptide binding. 390,000 compounds, 4.4% hits; also: % is scaled to controls: 0 for no effect and ±100 for the full control effect; nearly all actives have a fitted effect of over 50% in size
BAZ2B inh – qHTS Assay for Inhibitors of BAZ2B. Bromodomain adjacent to zinc finger domain protein 2B (Homo sapiens), Q9UIF8. AlphaScreen BAZ2B-H3K14Ac peptide displacement. Potency, µM (top dose mostly 114 µM), for inactives: top-dose activity change, negative = inhibition, hits mostly inhibitors. 360,000 compounds, 4.4% hits. AID 504333, 2011; also: % is scaled to controls: 0 for no effect and ±100 for the full control effect; nearly all actives have a fitted effect of over 60% in size
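AlphaScreen displacement of biotin-H3(5-23)K14Ac peptide (50 nM final) from BAZ2B (50 nM final) in PBS pH 7.4, 0.01% Tween-20; complex preformed 30 min RT, then compounds (top 110 uM) 30 min RT, beads 20 min dark.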
Starred values were filed as active, the others as inactive; ? = inconclusive; . = no result given; [ ] = remark or other dose. Rows were chosen to be rich in hits. Some 10% of all compounds tested hit in one or more screens of this group. Calls follow the shape of the dose curve; as a rule, active = well fitted curve in the direction sought with a large enough effect; inconclusive = small, poorly fitted or top-dose-only effect, or another doubt; inactive = no such curve, though single readings can be large; an effect the other way counts as inactive or inconclusive. Potency is read from the fitted curve at half-maximal effect.

SMILES	GLS inhibitor	HP1b chromo inh	G9a inh	JMJD2A Tudor	BAZ2B inh
CCOc1cccc(C(=O)N(Cc2ccc(CC)cc2)C2CCS(=O)(=O)C2)c1 (stereo not given)	-7%	17%	19%[59 µM]	-1%	-10%
CCc1nn2cc(C(=O)c3cc(Cl)ccc3O)cnc2c1-c1ccc(F)cc1	-10%	?	45µM*	50µM*	?
CCn1c(C)c(C(C)=O)c(N2CCN(c3ccc(OC)cc3)CC2)nc1=S	27%	-4%	35µM*	-31%	?
CNC(=O)C[C@@H]1C(=O)N(c2ccc(Br)cc2)CC1(C)C	-5%	.	.	.	.
CC(C)C(=O)NC(c1ccco1)c1ccc2cccnc2c1O (stereo not given)	19%	31%	6%[59 µM]	79µM*	.
Cc1ccccc1-n1c(-c2ccc(Br)o2)n[nH]c1=S	-1%	21%	.	25µM*	.
COc1ccc(-c2cc(=O)oc3c(O)c(O)ccc23)cc1	4.5µM*	-32%	8.9µM*	?	?
C[N+]1(CCCOC(=O)C2(c3ccccc3)CCCC2)CCOCC1	10%	19%	7.9µM*	-13%	-8%
Cn1c(SCC(=O)N2CCCc3ccccc32)ncc(C(=O)Nc2ccccc2)c1=O	5%	57%	2%[59 µM]	0%	3%
Cc1ccc(C)c(CC(=O)N2CCCC(c3cc(C(=O)Nc4ccccc4Cl)no3)C2)c1 (stereo not given)	-20%	.	.	.	.
Cc1cccc(CNc2ncncc2-c2ccccc2Cl)c1	.	.	-40%[0.501 µM]	.	.
CCc1cc2ccccc2nc1SCC(=O)N1CCN(C(=O)c2ccco2)CC1	6%	30%	50µM*	-14%	?
Nc1ccc(C(=O)N2CCN(S(=O)(=O)c3ccc(Br)cc3)CC2)cc1[N+](=O)[O-]	0%	-2%	45µM*	?	-9%
Cc1ccc(CN2CCN(Cc3ccc4cc(F)ccc4n3)CC2CCO)o1 (stereo not given)	5%	19%[57 µM]	56µM*	-8%	-34%
C#CCOCCOCCOCCNc1nc(N2CCN(C(=O)Cn3cc(CC(C)O)nn3)CC2)nc(N2CCN(C(=O)[C@H](C)n3cc(CCCN=C(N)N)nn3)CC2)n1 (stereo not given in full)	-10%	-10%	7.1µM*	45µM*	79µM*
CC(=O)NC(Cc1ccccc1)C(=O)NC(Cc1ccccc1)C(=O)O (stereo not given)	-6%	41%	?	0%	-14%
CCN(C(=O)CN1CCN(C)CC1)c1cccc2ccccc12	-5%	?	1.8µM*	1.8µM*	32µM*
O=C(NCC(c1cccnc1)N1CCc2ccccc21)c1ccc(F)cc1 (stereo not given)	12%	26%	-2%[59 µM]	-12%	11%
COc1cccc(CNCc2ccccc2OC)c1	-3%	?	32µM*	-100%	-5%
COc1ccccc1CN1C[C@@H]2C[C@@H](c3[nH]c4c(C)cccc4c3C)N3CCC[C@@]23C1=O	-2%	17%	45µM*	-36%	?
Cc1ccc(-c2csc(N(CCO)CCCn3c(C(F)(F)F)nc4ccccc43)n2)cc1	1%	5%	45µM*	-34%	?
Cc1cccc(-c2n[nH]c(=S)n2/N=C/c2ccc(C)s2)c1	19%	28%	1.1µM*	?	-20%
CCOC(=O)CN(C)C(=O)C1CC(CO[Si](C)(C)C(C)(C)C)=CN1C(=O)OC(C)(C)C (stereo not given)	.	18%	.	-26%	.
Cc1cccc(N2CCN(C(=O)Cn3ncc4c3-c3cc(C)ccc3OC4)CC2C)c1 (stereo not given)	16%	-9%	?	?	32µM*
CS(=O)(=O)c1ccc(N)c(SSc2cc(S(C)(=O)=O)ccc2N)c1	10µM*	?	?	1.4µM*	35µM*
COc1cc(C(=O)Oc2c(Sc3ccc(C)cc3)c(C)nn2-c2ccccc2)cc(OC)c1OC	12%	42%	14µM*	-29%	-15%
Fc1ccccc1-n1cn[nH]c1=S	5%	30%	10µM*	28µM*	-10%
OC(COc1ccc(Br)cc1)Cn1ccnc1 (stereo not given)	-18%	-10%	79µM*	-17%	-14%
COc1ccc(NC(=O)COc2nc3ccccc3nc2N2CCOCC2)c(OC)c1	1%	27%	12%	-14%[11.4 µM]	3%

High-throughput results from PubChem BioAssay.
